From ChEMBL document CHEMBL4296182, “CO-ADD screening of NIH NCI Diversity Set V” come the findings set out here.

For orientation: Inhibition means the change of the read-out against control, counted positive when it falls.

One experiment concerns Staphylococcus aureus. Kind of experiment: Antibacterial activity against Staphylococcus aureus MRSA ATCC 43300 (CO-ADD:GP_020); MIC in CAMBH media using NBS plates, by Resazurin F(560/590). Particulars: Concentration 20 uM, ASSAY_TEST Inhibition of Bacterial Growth, detection method Resazurin, Fluorescence (ex560/em590), MEDIA CAMHB, plate type 384well, CORNING #3640, time 18 hr. Type of experiment: functional. A general note: Resazurin is reduced to fluorescent resorufin, in cell work by metabolically active cells.

A further experiment has as its system Acinetobacter baumannii. Kind of experiment: Antibacterial activity against Acinetobacter baumannii ATCC 19606 (CO-ADD:GN_034); MIC in CAMBH media using NBS plates, by Resazurin F(560/590). Type of experiment: functional. Conditions: Concentration 20 uM, ASSAY_TEST Inhibition of Bacterial Growth, detection method Resazurin, Fluorescence (ex560/em590), MEDIA CAMHB, plate type 384well, CORNING #3640, time 18 hr.

The test system of a further experiment is Escherichia coli. Kind of experiment: Antibacterial activity against Escherichia coli ATCC 25922 (CO-ADD:GN_001); MIC in CAMBH media using NBS plates, by Resazurin F(560/590). Type of experiment: functional. Conditions: Concentration 20 uM, ASSAY_TEST Inhibition of Bacterial Growth, detection method Resazurin, Fluorescence (ex560/em590), MEDIA CAMHB, plate type 384well, CORNING #3640, time 18 hr.

The test system of a further experiment is Klebsiella pneumoniae. Particulars: Concentration 20 uM; ASSAY_TEST Inhibition of Bacterial Growth; detection method Absorption (OD600); MEDIA CAMHB; plate type 384well; NBS; CORNING #3640; time 18 hr.
In another experiment the test system is Candida albicans. Conditions: 20 µM.
The test system of another experiment is Cryptococcus neoformans. Conditions: Concentration 20 uM; ASSAY_TEST Inhibition of Fungal Growth; detection method Resazurin; Absorption (OD600-OD570); plate type 384well; NBS; CORNING #3640.

For part of these data: Measured potencies and affinities stand elsewhere.

For `O=C(Nc1ccccc1)Oc1cccnc1O`, the Inhibition in the experiment with Staphylococcus aureus is 7.3%; in the experiment with Acinetobacter baumannii, 9.45%; in the experiment with Escherichia coli, -1.58%; with Klebsiella pneumoniae it was 18.58%; in the experiment with Candida albicans, 5.22%; with Cryptococcus neoformans, -7.26%.
Consider `CC(C)(C)N1CC(OC(N)=O)C1`, for which the Inhibition was 21.14% with Staphylococcus aureus; -14.09% in the experiment with Acinetobacter baumannii; 8.01% in the experiment with Escherichia coli; 8.74% in the experiment with Klebsiella pneumoniae; 1.7% in the experiment with Candida albicans; -9.34% with Cryptococcus neoformans.
As to `c1cc2c3c(cccc3c1)NC1(CCC3(CC1)Nc1cccc4cccc(c14)N3)N2`, the Inhibition in the experiment on Staphylococcus aureus was 1.15%; with Acinetobacter baumannii it was 7%; in the experiment with Escherichia coli, 12.93%; in the experiment with Klebsiella pneumoniae it was 19.89%; in the experiment with Candida albicans, 2.38%; in the experiment on Cryptococcus neoformans, -5.58%.
As to `CCCCOc1ccc(NC(=O)Nc2nnc(C)s2)cc1`, the Inhibition in the experiment with Staphylococcus aureus was 12.15%; in the experiment on Acinetobacter baumannii, 11.82%; in the experiment with Escherichia coli, 5.52%; in the experiment with Klebsiella pneumoniae, 16.37%; in the experiment on Candida albicans, -3.65%; in the experiment on Cryptococcus neoformans, -3.97%.
Take `COc1ccc(NC2=NC(C)(CO)CS2)cc1` (stereo not given): the Inhibition in the experiment on Staphylococcus aureus is 33.41%; with Acinetobacter baumannii, -4.98%; with Escherichia coli, 1.2%; in the experiment with Klebsiella pneumoniae it was 15.06%; in the experiment with Candida albicans, 1.85%; in the experiment with Cryptococcus neoformans, 5.77%.
As to `O=C(Oc1cccnc1O)c1cccc(Cl)c1`, the Inhibition was -7.64% in the experiment with Staphylococcus aureus; 10.47% in the experiment with Acinetobacter baumannii; 6.47% in the experiment with Escherichia coli; 11.85% in the experiment on Klebsiella pneumoniae; 13.4% in the experiment on Candida albicans; -17.52% with Cryptococcus neoformans.
Turning to `Cc1nc2[nH]c(=O)n(O)c(=O)c2s1`, the Inhibition with Staphylococcus aureus was 4.12%; in the experiment with Acinetobacter baumannii it was -18.15%; in the experiment on Escherichia coli, 5.04%; in the experiment with Klebsiella pneumoniae, 12.49%; in the experiment on Candida albicans, 3.41%; with Cryptococcus neoformans it was -6.64%.
With `CCC1(CC)C(=O)NC(=S)N=C1N`, the Inhibition was 2.67% with Staphylococcus aureus; -4.28% in the experiment on Acinetobacter baumannii; 12.79% in the experiment with Escherichia coli; 14.22% in the experiment with Klebsiella pneumoniae; 7.8% with Candida albicans; -2.67% in the experiment on Cryptococcus neoformans.
In the case of `COC(=O)C(=Cc1ccccc1[N+](=O)[O-])C(=O)OC`, the Inhibition was -1.4% in the experiment with Staphylococcus aureus; -8.17% in the experiment with Acinetobacter baumannii; 9.13% with Escherichia coli; 10.58% in the experiment with Klebsiella pneumoniae; 9.98% in the experiment on Candida albicans; -18.32% in the experiment with Cryptococcus neoformans.
Regarding `COc1cc(C(=O)OC(C)CN2CCOCC2)cc(OC)c1OC` (stereo not given), the Inhibition is 13.82% in the experiment on Staphylococcus aureus; 10.27% with Acinetobacter baumannii; 6.24% in the experiment with Escherichia coli; 16.73% with Klebsiella pneumoniae; -2.91% in the experiment on Candida albicans; -0.56% with Cryptococcus neoformans.
In the case of `Cc1ccc2nc(Cl)cc(=O)n2c1`, the Inhibition was 3.79% in the experiment with Staphylococcus aureus; -0.85% in the experiment with Acinetobacter baumannii; -11.05% with Escherichia coli; 5.29% in the experiment with Klebsiella pneumoniae; 1.34% in the experiment on Candida albicans; 9.92% in the experiment with Cryptococcus neoformans.
For the molecule `Nc1nc(N)nc(C2C=CCCC2)n1` (stereo not given), the Inhibition in the experiment with Staphylococcus aureus is 1.35%; with Acinetobacter baumannii it was -5.4%; in the experiment with Escherichia coli it was 16.17%; in the experiment on Klebsiella pneumoniae, 16.96%; in the experiment with Candida albicans, 0.09%; in the experiment with Cryptococcus neoformans, -8.05%.
For `CC1(C)CCCC2(C)C(OCCO)=CC(=O)C=C12` (stereo not given), the Inhibition was 7.52% in the experiment on Staphylococcus aureus; 8.39% in the experiment with Acinetobacter baumannii; 0.39% in the experiment on Escherichia coli; 20.08% with Klebsiella pneumoniae; 2.7% in the experiment with Candida albicans; -10.94% with Cryptococcus neoformans.
In the case of `O=[N+]([O-])c1ccc(/C=C\c2ccncc2)cc1`, the Inhibition in the experiment with Staphylococcus aureus was -4.43%; in the experiment with Acinetobacter baumannii, 17.7%; in the experiment on Escherichia coli, -9.25%; in the experiment with Klebsiella pneumoniae it was 16.94%; with Candida albicans, 3.43%; in the experiment on Cryptococcus neoformans, -1.17%.
In the case of `CCOC(=O)C1CC(C)=C(C)CC1C(=O)O` (stereo not given), the Inhibition with Staphylococcus aureus was -6.63%; in the experiment on Acinetobacter baumannii, 13.31%; in the experiment with Escherichia coli, 5.04%; with Klebsiella pneumoniae, 7.81%; in the experiment with Candida albicans it was 6.96%; in the experiment with Cryptococcus neoformans, -10.63%.
As for `CCOC(=O)C1C(=O)C(=O)N(C(C)C)C1C(=O)OCC` (stereo not given), the Inhibition in the experiment on Staphylococcus aureus is 9.9%; with Acinetobacter baumannii it was 14.67%; with Escherichia coli, -8.18%; in the experiment with Klebsiella pneumoniae, 12.15%; in the experiment on Candida albicans, 4.37%; in the experiment with Cryptococcus neoformans, 17.48%.
In the case of `CC1=C(c2ccccc2)C=NNCC1=O`, the Inhibition is 7.06% in the experiment with Staphylococcus aureus; -11.86% in the experiment on Acinetobacter baumannii; 19.62% with Escherichia coli; 15.54% with Klebsiella pneumoniae; 3.87% with Candida albicans; -8.22% with Cryptococcus neoformans.
Regarding `CC1(C)CC2(C)OC2C2(C1)N=N/C(=N/c1ccccc1)O2` (stereo not given), the Inhibition is 27.69% in the experiment with Staphylococcus aureus; -0.3% with Acinetobacter baumannii; 4.99% with Escherichia coli; 7.34% in the experiment with Klebsiella pneumoniae; -0.47% in the experiment with Candida albicans; -10.74% in the experiment with Cryptococcus neoformans.
As to `c1ccc2nc(NN=C3CCCCC3)ccc2c1`, the Inhibition in the experiment on Staphylococcus aureus is 9.39%; in the experiment on Acinetobacter baumannii, -16.84%; in the experiment with Escherichia coli it was 10.6%; in the experiment with Klebsiella pneumoniae, 9.11%; with Candida albicans it was 3.78%; in the experiment with Cryptococcus neoformans it was -6.92%.
For `CC(C)(C)n1nc(C2CC2)cc1NC(=O)Nc1ccc(Cl)cc1`, the Inhibition in the experiment with Staphylococcus aureus was 0.51%; with Acinetobacter baumannii, 11.57%; in the experiment on Escherichia coli, -11.06%; with Klebsiella pneumoniae it was 6.85%; in the experiment on Candida albicans it was 4.6%; in the experiment on Cryptococcus neoformans it was 3.95%.
